Pol eta inh = inhibitors of human DNA polymerase eta; Potency, µM (series often up to 114 µM), without a hit: at the top dose activity change, negative = inhibition, most hits filed as inhibitors; recombinant Pol eta, fluorescent DNA replication assay; Q9Y253; actives 1.2% (n = 390,000); note: % is set by controls: 0 for no effect and ±100 for the full control effect
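Pol eta (10 nM) was preincubated with compounds for 15 min at room temperature, after which fluorescent replication substrate (50 nM final) was added to start the reaction. Fluorescence was read kinetically at 0 and 10 min.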
Pol iota inh = blocks human DNA polymerase iota activity; Pol iota fluorescent replication assay, 10 min; Potency, µM (top dose mostly 115 µM), for inactives: top-dose activity, negative = inhibition, hits mostly inhibitors; actives 1% (n = 390,000)
Target sequence (Q9UNA4 whole entry, looked up): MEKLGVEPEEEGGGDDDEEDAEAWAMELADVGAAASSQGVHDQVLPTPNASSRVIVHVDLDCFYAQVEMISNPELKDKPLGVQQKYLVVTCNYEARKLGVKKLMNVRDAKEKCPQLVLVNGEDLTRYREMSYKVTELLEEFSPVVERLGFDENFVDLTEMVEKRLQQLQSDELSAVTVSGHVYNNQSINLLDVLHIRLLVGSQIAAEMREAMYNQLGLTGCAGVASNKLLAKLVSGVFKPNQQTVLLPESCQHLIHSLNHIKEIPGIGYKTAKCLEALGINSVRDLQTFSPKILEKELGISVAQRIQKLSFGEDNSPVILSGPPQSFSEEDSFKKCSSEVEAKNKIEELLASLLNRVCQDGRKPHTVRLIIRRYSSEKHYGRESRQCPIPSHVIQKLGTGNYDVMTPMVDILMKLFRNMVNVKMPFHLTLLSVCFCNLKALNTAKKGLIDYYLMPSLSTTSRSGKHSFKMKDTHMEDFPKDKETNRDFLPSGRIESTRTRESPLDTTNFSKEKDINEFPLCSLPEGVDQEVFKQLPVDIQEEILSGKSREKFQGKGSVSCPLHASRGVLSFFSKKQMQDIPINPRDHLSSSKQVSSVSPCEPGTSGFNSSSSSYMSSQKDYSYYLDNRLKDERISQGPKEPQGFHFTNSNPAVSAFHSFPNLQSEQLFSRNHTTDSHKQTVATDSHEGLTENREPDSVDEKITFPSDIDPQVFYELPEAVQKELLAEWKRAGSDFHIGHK
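Pol iota at 10 nM preincubated 15 min with compounds at room temperature; reaction started with fluorescent substrate, 50 nM final. Fluorescence read kinetically at 0 and 10 min; buffer-only wells as negative control.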
Pol beta inh = blocks human DNA polymerase beta activity | P06746 | Pol beta primer extension/strand displacement, fluorescence kinetic | Potency, µM (series often up to 114 µM), for the others: at the top dose activity change, negative = inhibition, hits mostly inhibitors | actives 1.3% (n = 340,000) | AID 485314; note: % is set by controls: 0 for no effect and ±100 for the full control effect
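Pol beta (10 nM) was preincubated with compound for 15 min at room temperature. The reaction was then started with 50 nM substrate and read immediately and after a further 10 min at room temperature.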
APE1 inh = blocks human APE1 abasic DNA cleavage; P27695; recombinant APE1, TAMRA/BHQ-2 abasic DNA cleavage fluorescence; Potency, µM (titrated, usually from 65.8 µM), without a hit: at the highest dose activity change, negative = inhibition, most hits filed as inhibitors; actives 0.35% (n = 350,000);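 note: plate controls were vehicle for no effect and reference inhibitor for full effect; nearly all actives have a fitted effect of over 55% in size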
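Readout is kinetic fluorescence (ex 525, em 598 nm) from cleavage of 50 nM TAMRA/BHQ-2 THF abasic duplex by 0.75 nM APE1, compound added 15 min beforehand at RT.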
Pol kappa inh = blocks human DNA polymerase kappa activity; Q9UBT6; purified Pol kappa, fluorescent DNA synthesis assay, 10 min; Potency, µM (top dose mostly 107 µM), without a hit: at the highest dose activity, negative = inhibition, hits mostly inhibitors; actives 0.53% (n = 400,000); note: % is set by controls: 0 for no effect and ±100 for the full control effect
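Pol kappa 10 nM + cpd, 15 min RT; start w/ substrate 50 nM final; fluorescence kinetic read, 0 and 10 min. Neg ctrl: buffer, no enzyme.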
GLS inhibitor = glutaminase GLS (human) inhibition | GLS enzymatic activity, qHTS titration | Potency, µM (series often up to 45.5 µM), inactives show top-dose activity change, negative = inhibition, actives largely listed as inhibitors | actives 0.21% (n = 410,000); note: % is set by controls: 0 for no effect and ±100 for the full control effect
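Enzyme dispensed in phosphate buffer (45 mM, pH 8.2, 0.02% Tween-20), compounds pinned in, then 1 mM L-glutamine solution and the glutamate oxidase–HRP–Amplex Red mix added; fluorescence read immediately and again after 30 min at room temperature.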
* hit, by the source's call; ? = inconclusive; · = no result given; [ ] = remark or other dose. This is a sample that favours compounds with a hit; in the whole collection about 2.4% have one here. Calls come from the whole dose curve; as a rule, active = well fitted curve in the direction sought with a large enough effect; inconclusive = small, poorly fitted or top-dose-only effect, or another doubt; inactive = no such curve, though single readings can be large; an effect the other way counts as inactive or inconclusive. Potency is the fitted concentration of half-maximal effect.

SMILES | Pol eta inh | Pol iota inh | Pol beta inh | APE1 inh | Pol kappa inh | GLS inhibitor
O=C(CSc1nc(O)cc(=O)n1-c1ccccc1)NCc1ccccc1 | -5% | 40µM* | 3% | -2% | -26% | 4%
O=[N+]([O-])c1ccc(-c2ccc(/C=N/c3c(-c4ccco4)nc4ccccn34)o2)cc1 | -16% | -18% | 4% | -4% | -8% | -2%
C#CCCc1cocc1/C=[N+](\[O-])c1ccc(C(=O)OCC)cc1 | 3% | 35µM* | · | -5% | ? | 19%
O=C(NCCN1C(=O)S/C(=C/c2cccnc2)C1=O)C1=NN(c2ccccc2)C(=O)CC1 | -25% | -30% | · | 13% | -14% | 2%
CCOc1ccccc1NC(=O)CCNS(=O)(=O)c1ccc2[nH]c(=O)oc2c1 | -1% | -7% | ? | 2% | -42% | -16%
O=C(NCCc1ccc(Cl)cc1)c1cc2c(s1)-c1ccccc1OC2 | -9% | 89µM* | 35µM* | · | ? | 2%
C/C=C/C(=O)Nc1cccc(C2=NOC3(C2)C[C@H](C(N)=O)N(C(=O)/C=C/C)C3)c1 (stereo partly specified) | -1% | -16% | 3% | 3% | -15% | -1%
O=c1cc(-c2ccccc2O)oc2ccc3ccccc3c12 | · | · | · | -2% | -6%[19.4 µM] | ·
CCOc1cc(/C=N/NC(=O)c2ccc(O)cc2)ccc1Oc1nc(Cl)ncc1F | -4% | -8% | 17% | -4% | -3%[60.1 µM] | -1%
O=C1[C@H]2[C@H](C=CC[C@H]2C(=O)N2CCOCC2)CCN1Cc1ccccc1 | -11% | -19% | · | · | -14% | 1%
C=CCn1c(SCC(=O)NC2CCCC2)nc2scc(-c3ccco3)c2c1=O | 16µM* | ? | 25µM* | ? | ? | 0%
O=C1CC(c2ccccc2)=NN1c1nc(-c2ccccc2)cs1 | -20% | 20µM* | 32µM* | -5% | 40µM* | -4%
CCOCCCNc1nc(=S)[nH]c2cc(OC)c(OC)cc12 | 1% | 8% | 0% | -4% | -5% | -27%
COc1ccc2nc(N=Nc3ccc(O)c4ccccc34)sc2c1 | ? | -2% | 45µM* | -2% | -28% | 2%
CCCCC(=O)C1CCN(Cc2ccccc2)CC1 | -4% | -8% | 4% | 4% | -8% | 8%
O=C(Nc1nc2nc(-c3ccccc3)cc(=O)n2[nH]1)c1ccc(F)cc1 | -7% | -6% | -2% | 1% | -22% | -1%
CC/C(C)=N/Nc1nc(-c2cc3cccc(OC)c3oc2=O)cs1 | 50µM* | 50µM* | -15% | -8% | ? | ?
CCOc1cc(/C=C2/C(=O)N(c3ccccc3)N=C2C)ccc1OC(=O)c1cccs1 | -10% | 0.35µM* | 16% | -5% | -4% | -21%
CCOC(=O)c1cnc(SCC(=O)Nc2cc(OC)ccc2OC)nc1N | ? | -1% | 22µM* | -3% | -2% | 7%
CCc1cccc(NS(=O)(=O)c2ccc3c(c2)CC(C)N3C(=O)C2CC2)c1 (stereo unspecified) | -21% | 23% | -1% | · | -1% | 6%
Nc1c(-c2nc(-c3ccccc3)no2)nnn1CC(=O)Nc1cccc(F)c1 | -26% | 11% | 14µM* | · | -3% | -5%
CN(C)S(=O)(=O)c1cccc(-c2nn(-c3ccccc3)cc2/C=C(\C#N)c2nc3ccccc3[nH]2)c1 | -18% | 30% | -11% | 3% | -19% | 4%
O=C(CC1c2ccccc2Oc2ccccc21)Nc1ccccc1F | -5% | 89µM* | -2% | -1% | -3% | 0%
C[n+]1ccccc1/C=C1\Sc2ccccc2N1CCO | -8% | 86% | -21% | 25% | -15% | 7%
O=C(NC(Cc1ccccc1)C(=O)O)/C(=C\c1ccco1)NC(=O)c1ccc(Br)cc1 (stereo unspecified) | ? | 20µM* | -22% | 14% | 50µM* | ?
SMILES | Pol eta inh | Pol iota inh | Pol beta inh | APE1 inh | Pol kappa inh | GLS inhibitor
CC1(C)Cc2c(C#N)c(NCc3ccco3)nc(-c3ccco3)c2CO1 | 14µM* | ? | ? | 14% | -45% | -22%
O=c1c(Cl)c(Cl)cnn1Cc1nnc(-c2ccc(Cl)cc2)o1 | 50µM* | 40µM* | 40µM* | -8% | -39% | -15%
COc1ccc(CNC(=O)COC(=O)c2ccc(OCc3c(C)noc3C)cc2)cc1OC | -11% | -1% | 79µM* | 0% | -3% | 16%
O=S1(=O)CC(N2CCC(c3ccccc3)CC2)CN1Cc1ccccc1 (stereo unspecified) | · | · | · | · | · | 1%
COc1ccc2nc3sc(C(=O)NCCN4CCc5ccccc5C4)cc3cc2c1 | ? | -12% | 20µM* | 22% | -26% | 1%
C(=N\Nc1nc2ccccc2[nH]1)/c1cccc2cccnc12 | -11% | 3% | 35% | 8% | 2% | 2%
Cc1oc(-c2cccs2)nc1CS(=O)CC(=O)NCCCN1CC(C)CC(C)C1 (stereo unspecified) | -8% | -8% | 16% | -9% | 7% | 0%
O=S(=O)(Cc1ccco1)Cc1nc(-c2ccc(Cl)cc2)cs1 | -9% | -10% | -1% | ? | -2% | -9%
COc1cc(OC)nc(C(NC(=O)C2CCN(Cc3ccc(N(C)C)cc3)CC2)c2ccc(F)cc2)n1 (stereo unspecified) | · | · | · | · | · | 37%
CCOC(=O)N1CCN(C(=O)c2cc(OCC)c(OCC)c(OCC)c2)CC1 | 2% | 8% | 30% | 0% | -16% | 0%
Cc1cccc(NC(=O)CSc2cn(CC(=O)N3CCOCC3)c3ccccc23)c1 | -25% | 20% | 1% | · | -9% | 0%
CC(=O)N1CCOc2ccc(S(=O)(=O)NCC3CCC(C(=O)Nc4ccc(C)cn4)CC3)cc21 (stereo unspecified) | -2% | 5% | 37% | 4% | -8% | 2%
CN(C)S(=O)(=O)N1CCC(Oc2cccc(C(=O)N3CCCCCCC3)c2)CC1 | -10% | 89µM* | 0% | 6% | -10% | 5%
Cc1cccc(NS(=O)(=O)c2cnc(Cl)c(Br)c2)n1 | -13% | -5% | 8% | 0% | -3% | -4%
Cc1ccc(CNC(=O)CCc2nnc3ccc(N4CCC5(CC4)OCCO5)nn23)cc1 | -13% | ? | 14% | -4% | 79µM* | 3%
O=C(/C=C/c1ccco1)N1CCN(S(=O)(=O)c2ccc(F)c(F)c2F)CC1 | 15% | 83% | ? | 1% | -12% | 0%
COCCNC(=O)c1cc(Sc2nnc(C)s2)nc2ccccc12 | · | · | 3% | 5% | · | ·

Compound activity from PubChem BioAssay.
